# Assay results as given in PubChem BioAssay.
# A number with no mark means an inactive call. The list shows a part of the results. Activity calls are given as the source filed them. Cut-off read from the data, not from the text of the source, unless noted: active = inhibition above about 23%; inactive = the rest.
# Columns and labels:
# [1] = BSA probe fluorescence interference – biochemical, TAMRA-labeled BSA, counter-screen for TCR-CD3 interaction inhibitor project (AID 652035); details: TAMRA-labeled BSA probe fluorescence counterscreen; at 9.4 µM; stronger effect = higher value;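 note: 0% = buffer low control and 100% = reference high control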
# [2] = tested on: T-cell receptor (TCR)-CD3 interaction, human; assay: blockers of TCR binding to CD3 – biochemical, fluorescence, TAMRA-labeled TCR probe, confirmation (AID 652036; in the data active = inhibition above about 19%); details: TAMRA-labeled TCR probe fluorescence binding assay; at 9.4 µM; stronger effect = higher value
# [3] = VP16-driven transactivation reporter suppression – cell-based, luminescence, HEK293, counter-screen for COUP-TFII antagonist project (AID 687007; in the data active = inhibition above about 13%); details: HEK293 Gal4-VP16 luciferase reporter, at 8.5 µM, stronger effect = higher value
# [4] = target: COUP transcription factor 2 (Homo sapiens) (UniProt P24468); assay: retest of COUP-TFII reporter suppressors – cell-based, luciferase reporter, HEK293, triplicate, confirmation (AID 687008;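 active = mean inhibition over three repeats above a set limit taken from the earlier primary screen, cut at about 38% in these data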;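 note: 100% = cells given the luciferase reporter alone without the COUP-TF2 vector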); details: HEK293 NGFI-A luciferase reporter, luminescence; at 8.5 µM; stronger effect = higher value
# COUP transcription factor 2 (Homo sapiens), sequence (P24468 whole entry, looked up): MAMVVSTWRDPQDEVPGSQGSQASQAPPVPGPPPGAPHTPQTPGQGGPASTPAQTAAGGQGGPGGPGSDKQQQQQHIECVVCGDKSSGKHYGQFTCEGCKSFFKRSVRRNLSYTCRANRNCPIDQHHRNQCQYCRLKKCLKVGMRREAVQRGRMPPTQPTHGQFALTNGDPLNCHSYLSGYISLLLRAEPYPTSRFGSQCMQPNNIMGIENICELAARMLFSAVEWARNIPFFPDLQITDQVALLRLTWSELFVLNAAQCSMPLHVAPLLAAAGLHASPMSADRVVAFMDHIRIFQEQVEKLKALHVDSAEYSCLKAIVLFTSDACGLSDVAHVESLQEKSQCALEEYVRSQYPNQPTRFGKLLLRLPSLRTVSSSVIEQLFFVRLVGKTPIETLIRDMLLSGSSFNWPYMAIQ
# [5] = tested on: transactivating tegument protein VP16 (Human herpesvirus 1); assay: compounds suppressing VP16-driven luciferase signal – cell-based, luminescence, single concentration, counter-screen for SRC2 inhibitor project (AID 652007; in the data active = inhibition above about 36%); details: cell-based VP16 transactivation luciferase reporter, at 8.9 µM, stronger effect = higher value
# [6] = target: Nuclear receptor coactivator 2 (Homo sapiens) (UniProt Q15596); assay: inhibition of GAL4-SRC2 driven luciferase expression – cell-based, luminescence, HEK293, triplicate, confirmation (AID 652008;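 active = mean inhibition above 46.5%, the solvent-only control mean plus 3 SD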;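 note: 0% = DMSO-treated cells and 100% = Gossypol at 36 µM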); details: HEK293 GAL4-SRC2 luciferase reporter, at 8.9 µM, stronger effect = higher value
# Nuclear receptor coactivator 2 (Homo sapiens), sequence (Q15596 whole entry, looked up, the tested form may be a part): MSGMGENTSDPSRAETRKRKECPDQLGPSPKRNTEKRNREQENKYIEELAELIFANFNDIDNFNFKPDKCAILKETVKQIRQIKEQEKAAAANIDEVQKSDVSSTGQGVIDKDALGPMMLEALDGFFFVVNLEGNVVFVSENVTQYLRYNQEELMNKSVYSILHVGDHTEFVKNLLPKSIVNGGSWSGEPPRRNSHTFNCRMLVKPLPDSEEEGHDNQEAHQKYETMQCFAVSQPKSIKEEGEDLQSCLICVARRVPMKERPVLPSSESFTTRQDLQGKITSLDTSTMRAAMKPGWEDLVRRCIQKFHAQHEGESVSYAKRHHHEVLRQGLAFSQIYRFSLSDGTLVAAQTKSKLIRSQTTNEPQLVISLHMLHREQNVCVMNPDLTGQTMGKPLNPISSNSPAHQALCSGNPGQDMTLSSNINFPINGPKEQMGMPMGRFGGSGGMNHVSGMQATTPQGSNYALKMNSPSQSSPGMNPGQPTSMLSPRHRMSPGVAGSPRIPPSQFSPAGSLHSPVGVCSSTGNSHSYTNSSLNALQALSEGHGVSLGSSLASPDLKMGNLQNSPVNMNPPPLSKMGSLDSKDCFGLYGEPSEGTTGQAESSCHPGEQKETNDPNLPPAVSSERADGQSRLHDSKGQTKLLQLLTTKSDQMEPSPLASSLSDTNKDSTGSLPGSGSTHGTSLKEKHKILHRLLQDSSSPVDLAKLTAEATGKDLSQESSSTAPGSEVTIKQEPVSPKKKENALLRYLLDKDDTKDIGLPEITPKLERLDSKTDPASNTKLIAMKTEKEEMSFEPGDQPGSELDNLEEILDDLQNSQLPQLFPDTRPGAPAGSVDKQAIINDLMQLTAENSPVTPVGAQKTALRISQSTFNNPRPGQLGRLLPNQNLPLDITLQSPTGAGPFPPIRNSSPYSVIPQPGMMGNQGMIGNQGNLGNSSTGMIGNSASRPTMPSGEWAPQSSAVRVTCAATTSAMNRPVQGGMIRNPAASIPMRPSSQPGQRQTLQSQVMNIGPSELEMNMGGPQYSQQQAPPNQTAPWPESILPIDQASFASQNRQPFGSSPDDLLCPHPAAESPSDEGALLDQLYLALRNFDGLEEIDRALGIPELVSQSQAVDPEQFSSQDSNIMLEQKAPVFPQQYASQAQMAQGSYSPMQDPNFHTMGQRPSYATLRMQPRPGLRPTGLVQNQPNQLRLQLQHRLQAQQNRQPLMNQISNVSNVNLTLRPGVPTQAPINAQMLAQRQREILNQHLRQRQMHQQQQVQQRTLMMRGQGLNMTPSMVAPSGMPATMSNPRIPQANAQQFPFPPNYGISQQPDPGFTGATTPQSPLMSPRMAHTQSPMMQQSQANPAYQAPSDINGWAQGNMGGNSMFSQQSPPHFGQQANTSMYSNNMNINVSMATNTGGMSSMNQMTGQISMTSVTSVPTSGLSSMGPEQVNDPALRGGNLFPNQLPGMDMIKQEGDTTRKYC
# [7] = target: Galanin receptor type 2 (Homo sapiens) (UniProt O43603); assay: blockers of human galanin receptor 2 – cell-based, confirmation (AID 866; in the data active = inhibition above about 27%;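 note: cells stimulated with galanin at about its EC80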); details: GALR2-expressing cells, antagonist mode, at 4 µM, stronger effect = higher value
# Galanin receptor type 2 (Homo sapiens), sequence (O43603 whole entry, looked up): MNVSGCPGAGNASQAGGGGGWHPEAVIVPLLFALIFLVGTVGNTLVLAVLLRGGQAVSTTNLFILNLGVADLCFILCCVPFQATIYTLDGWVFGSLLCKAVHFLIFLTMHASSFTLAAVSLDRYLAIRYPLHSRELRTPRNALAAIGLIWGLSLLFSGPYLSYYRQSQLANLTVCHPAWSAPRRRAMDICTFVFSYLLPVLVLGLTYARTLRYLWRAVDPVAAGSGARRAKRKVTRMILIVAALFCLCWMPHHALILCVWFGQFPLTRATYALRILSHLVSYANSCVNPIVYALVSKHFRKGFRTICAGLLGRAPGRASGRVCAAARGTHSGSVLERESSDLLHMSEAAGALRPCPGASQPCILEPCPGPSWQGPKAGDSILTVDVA
# [8] = nonspecific BLA reporter inhibition – CHO NFAT-bla cells, FRET readout, counter-screen for GALR2 antagonist project, confirmation (AID 867;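 active = inhibition above the mean inhibition across tested compounds plus 3 SD, cut at about 27% in these data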;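 note: 0% = 500 nM thapsigargin stimulated wells and 100% = unstimulated BSA only wells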); details: beta-lactamase FRET, thapsigargin-stimulated, at 4.2 µM, stronger effect = higher value
# [9] = tested on: DAF-12 nuclear receptor (Heterodera glycines), GAL4-LBD fusion; assay: hgDAF-12 GAL4 fusion reporter activation, retest – cell-based, luminescence, HEK293, GAL4-LBD fusion, confirmation (AID 743050;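 active = mean activation over triplicate wells above the hit cutoff derived from the earlier primary screen, cut at about 11% in these data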;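 note: 0% = DMSO low control and 100% = 2 mM sodium butyrate high control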); details: HEK293 GAL4-hgDAF12 luciferase reporter, agonist mode; at 6.8 µM; stronger effect = higher value; percent of butyrate response
# [10] = target: Oxysterols receptor LXR-beta (Homo sapiens) (UniProt P55055); assay: nonspecific reporter activation via LXR – cell-based, luminescence, HEK293, H. glycines campaign, counter-screen for hgDAF-12 agonist project, confirmation (AID 743051;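 active = mean activation of the triplicate above a set limit carried over from the primary screen, none filed active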); details: HEK293 Gal4-LXR luciferase reporter, 24 h; at 6.8 µM; stronger effect = higher value
# Oxysterols receptor LXR-beta (Homo sapiens), sequence (P55055 whole entry, looked up, the tested form may be a part): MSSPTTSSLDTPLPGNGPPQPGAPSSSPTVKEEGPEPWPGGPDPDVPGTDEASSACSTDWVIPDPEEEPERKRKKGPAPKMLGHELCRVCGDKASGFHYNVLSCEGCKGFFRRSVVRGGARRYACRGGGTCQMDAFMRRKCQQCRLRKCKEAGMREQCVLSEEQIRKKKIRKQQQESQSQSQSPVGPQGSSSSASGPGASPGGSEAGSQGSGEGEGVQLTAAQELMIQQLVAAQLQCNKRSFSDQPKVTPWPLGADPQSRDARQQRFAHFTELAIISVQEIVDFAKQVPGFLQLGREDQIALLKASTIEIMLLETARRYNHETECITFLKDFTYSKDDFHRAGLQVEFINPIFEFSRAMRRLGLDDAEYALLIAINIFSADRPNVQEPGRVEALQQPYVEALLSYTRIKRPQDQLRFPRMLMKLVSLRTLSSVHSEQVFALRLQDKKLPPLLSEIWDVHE
# [11] = target: Oxysterols receptor LXR-beta (Homo sapiens) (UniProt P55055); assay: nonspecific reporter activation via LXR – cell-based, luminescence, HEK293, H. contortus campaign, counter-screen for hcDAF-12 agonist project, confirmation (AID 743027;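 active = mean percent activation of the reporter above a cutoff set as the average over tested compounds plus their standard deviation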); details: HEK293 Gal4-LXR tk-luc reporter, 24 h, at 6.8 µM, stronger effect = higher value, normalized: DMSO 0%, positive control 100%
# [12] = tested on: Nuclear hormone receptor DAF-12 (Haemonchus contortus); assay: hcDAF-12 luciferase reporter activation, retest – cell-based, luminescence, HEK293, lit1-tk-luc, triplicate, confirmation (AID 743032;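 active = mean activation across triplicate tests above the threshold derived from the earlier primary screen, cut at about 5.5% in these data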;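 note: 0% = DMSO only wells and 100% = 3 µM Δ7-dafachronic acid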); details: HEK293 hcDAF-12 lit1-tk-luc reporter, at 6.8 µM, stronger effect = higher value, % of Δ7-dafachronic acid response
compound,measurement,setting,value
COc1ccccc1N(CC(=O)N/N=C(\C)c1ccccc1O)S(=O)(=O)c1ccc(C)cc1,inhibition,[1],-17.6%
same,inhibition,[2],14.3%
O=C(c1c(F)cccc1F)N1CCN(S(=O)(=O)c2ccc3c(c2)OCCO3)CC1,inhibition,[3],-10.6%
same,inhibition,[4],23.4%
CN1CCN(/N=C/c2ccc(C#N)cc2)CC1,inhibition,[1],1.63%
same,inhibition,[2],2.78%
CCN(C(=O)Nc1cccc2ccccc12)c1ccccc1,inhibition,[1],2.01%
same,inhibition,[2],3.23%
CN(C)CCNC(=O)C(C(=O)c1ccccc1)n1ccccc1=O (stereo unspecified),inhibition,[1],-0.25%
same,inhibition,[2],2.79%
Cc1ccc(O)c(/C=N/NC(=O)COc2ccc3c(C)cc(=O)oc3c2)c1,inhibition,[1],-10.9%
same,inhibition,[2],46.1% (active)
COc1ccc(/C=C2/SC(=O)N(CCCCCC(=O)Nc3ccccc3C(=O)O)C2=S)cc1,inhibition,[5],53.8% (active)
same,inhibition,[6],63.9% (active)
same,inhibition,[3],29.6% (active)
same,inhibition,[4],17.7%
COc1ccc(/C(=N\O)c2nccc3cc(OC)c(OC)cc23)cc1OC,inhibition,[1],-7.63%
same,inhibition,[2],15.5%
Cc1ccc(-c2nn(-c3ccccc3)cc2/C=C/C(=O)Nc2cccc(S(N)(=O)=O)c2)cc1,inhibition,[1],26.6% (active)
same,inhibition,[2],48.1% (active)
O=C(N/N=C/c1ccco1)c1ccc(C(=O)N/N=C/c2ccco2)o1,inhibition,[1],-19.7%
same,inhibition,[2],28.2% (active)
COc1ccc(Br)cc1C(=O)NC(=S)Nc1cc(-c2nc3ccccc3[nH]2)ccc1C,inhibition,[1],17.9%
same,inhibition,[2],34.4% (active)
O=C(N/N=C/c1cc([N+](=O)[O-])ccc1O)/C(=C\c1cccs1)NC(=O)c1ccccc1,inhibition,[1],-11.3%
same,inhibition,[2],35% (active)
Cc1ccc(-c2nc(CSCC(=O)NC3CCN(Cc4ccccc4)CC3)c(C)o2)cc1,inhibition,[5],11%
same,inhibition,[6],33.9%
same,inhibition,[3],0.41%
same,inhibition,[4],22.5%
Oc1ccc(N=Cc2c(O)ccc3ccccc23)cc1,inhibition,[1],-3.16%
same,inhibition,[2],4.09%
COc1ccccc1C(=O)NNC(=O)c1ccc(NC(=O)c2ccccc2)cc1,inhibition,[1],-8.35%
same,inhibition,[2],35.5% (active)
CNC(=S)NNC(=O)c1cccn(Cc2ccccc2)c1=O,inhibition,[1],4.48%
same,inhibition,[2],46.7% (active)
CCC(=O)NC(=S)Nc1ccc(NC(=O)c2ccco2)c(Cl)c1,inhibition,[1],3.69%
same,inhibition,[2],13.4%
O=S1(=O)c2c(cccc2N2CCCC2)O[C@H](COCc2ccccc2)CN1C1CC1,inhibition,[1],-4.17%
same,inhibition,[2],1.77%
CN(C)S(=O)(=O)c1cccc(NC(=O)COC(=O)C2(c3ccccc3F)CCCC2)c1,inhibition,[7],17.7%
same,inhibition,[8],15.1%
same,inhibition,[5],-4.31%
same,inhibition,[6],0.58%
Cc1ccc2nc(-c3ccc(Br)cc3)cn2c1,inhibition,[5],9.32%
same,inhibition,[6],78.4% (active)
same,inhibition,[3],-12.3%
same,inhibition,[4],19.1%
O=C(Nc1cccc(-c2nc3ccccc3[nH]2)c1)c1ccc(C(=O)Nc2cccc(-c3nc4ccccc4[nH]3)c2)cc1,inhibition,[1],9.76%
same,inhibition,[2],10.8%
CCOCC(=O)NCc1ccc2c(c1)cc(C)n2C,inhibition,[1],6.46%
same,inhibition,[2],6.18%
COc1ccc(NS(=O)(=O)c2cc(NC(=O)/C=C/c3cc(OC)c(OC)c(OC)c3)ccc2N2CCCCC2)cc1,inhibition,[1],11%
same,inhibition,[2],29.4% (active)
Cc1cc(C(=O)CCC(=O)NNC(=O)c2ccccc2O)c(C)s1,inhibition,[1],-14.4%
same,inhibition,[2],11.4%
CN1OC[C@@H]2CN(S(=O)(=O)c3cccc(C(F)(F)F)c3)[C@H](c3ccc(-c4cc5ccccc5o4)cc3)C[C@@H]21,inhibition,[5],3.18%
same,inhibition,[6],46.3%
same,inhibition,[3],-5.07%
same,inhibition,[4],0.77%
Cc1ncc(CO)c(/C=N/NC(=O)c2cccc(S(=O)(=O)N3CCCC3)c2)c1O,inhibition,[1],-12.6%
same,inhibition,[2],15.4%
O=C1C(Cc2ccc(O)cc2)NC(=S)N1Cc1ccccc1 (stereo unspecified),inhibition,[1],-2.95%
same,inhibition,[2],-0.37%
O=S(=O)(O)c1cc2onnc2c2ccccc12,inhibition,[1],11%
same,inhibition,[2],4.6%
Cc1cc2nc3c(=O)[nH]c(=O)nc-3n(C[C@H](O)[C@H](O)[C@H](O)CO)c2cc1C,inhibition,[1],50.4% (active)
same,inhibition,[2],33.3% (active)
COc1ccccc1C(=O)NNC(=O)CCN1C(=O)/C(=C\c2ccccc2)SC1=S,inhibition,[1],-8.51%
same,inhibition,[2],9.19%
COCCCNC(=S)NNC(=O)C(O)(c1ccccc1)c1ccccc1,inhibition,[1],-0.41%
same,inhibition,[2],16.3%
COc1ccc(C(=O)NNc2cc(C)nc(NNC(=O)c3ccc(OC)cc3)n2)cc1,inhibition,[1],-5.67%
same,inhibition,[2],5.09%
Cc1ccc(C(=O)NCC(=O)O)cc1S(=O)(=O)N1CCCCC1,inhibition,[1],2.01%
same,inhibition,[2],5.08%
CNS(=O)(=O)c1ccc2c(c1)[nH]c(=S)n2C,inhibition,[1],10.3%
same,inhibition,[2],10.3%
CC[C@@H](C)[C@H](NC(=O)CCc1c(C)c2cc3c4c(oc3c(C)c2oc1=O)CCCC4)C(=O)O,inhibition,[5],40.8% (active)
same,inhibition,[6],59.5% (active)
same,inhibition,[3],22.3% (active)
same,inhibition,[4],24.8%
COc1ccc(-c2c(-c3cc(OC)cc(OC)c3)n(C)c3ccc(-c4ccn[nH]4)cc23)cc1,inhibition,[1],1.44%
same,inhibition,[2],-1.35%
COc1ccc(OC)c(NC(=O)c2cc(-c3cc(F)ccc3OCC3CCCO3)n[nH]2)c1 (stereo unspecified),inhibition,[5],1.64%
same,inhibition,[6],-1.6%
same,inhibition,[3],3.7%
same,inhibition,[4],-6.7%
COc1ccc(C(=O)NC(=S)NNC(=O)CCc2ccccc2)cc1,inhibition,[1],4.22%
same,inhibition,[2],13%
C[C@H]1CCC/C=C/C(=O)c2c(O)cc(O)cc2CC(=O)O1,inhibition,[5],41.5% (active)
same,inhibition,[6],55.5% (active)
same,inhibition,[3],49.3% (active)
same,inhibition,[4],-1.02%
C/C=C/C=C/C(=O)O,inhibition,[1],3.35%
same,inhibition,[2],6.03%
O=C1NC[C@@H](Cc2ccc(O)cc2)N(CCc2cccc(F)c2)C1=O,inhibition,[5],-20.2%
same,inhibition,[6],-26.9%
same,inhibition,[3],4.3%
same,inhibition,[4],5.14%
O=C(O)c1ccc(N/N=C/c2cn(-c3ccccc3)nc2-c2cccs2)cc1,activation,[9],19.1% (active)
same,activation,[10],0.89%
CC(C)(C)NC(=O)C(c1ccncc1)N(C(=O)CNC(=O)c1ccco1)c1ccc2c(c1)OCO2 (stereo unspecified),activation,[11],-0.43%
same,activation,[12],-0.59%
CC(C)(C)OC(=O)N/N=C/c1ccc(C(=O)O)cc1,activation,[11],-0.15%
same,activation,[12],0.76%
CCc1ccc(NC(=O)N2CCc3ccccc3C2)cc1,activation,[11],0.65%
same,activation,[12],7.24% (active)
Nc1ccc2[nH]c(=S)sc2c1,activation,[11],0.01%
same,activation,[12],2.92%
Cc1ccc(C(=O)O/N=C(\N)c2ccccn2)cc1Cl,activation,[11],1.52%
same,activation,[12],4.81%
COc1ccc(C2=NOC(COC(=O)c3ccc4ccccc4n3)C2)cc1 (stereo unspecified),activation,[11],0.05%
same,activation,[12],4.94%
NS(=O)(=O)c1ccccc1NC(=O)c1c(O)c2ccccc2[nH]c1=O,activation,[11],1.36%
same,activation,[12],9.27% (active)
O=C(N/N=C\C1CC=CCC1)c1ccc(Br)o1 (stereo unspecified),activation,[11],-0.16%
same,activation,[12],0.29%
Cn1ccnc1SCC(=O)Nc1ccc2c(c1)OCCO2,activation,[11],0.85%
same,activation,[12],2.69%
O=C(OCC(=O)c1c[nH]c2ccccc12)c1cccc(O)c1,activation,[11],0.27%
same,activation,[12],7.43% (active)
O=C(O)c1ccccc1CSc1nc2ccccc2s1,activation,[11],0.24%
same,activation,[12],9.05% (active)
CC(=O)N1CCN(c2ccccc2NC(=S)NC(=O)c2cc3ccccc3o2)CC1,activation,[11],-0.28%
same,activation,[12],1.71%
Cc1cccnc1NC(=O)Cn1c(=O)oc2ccccc21,activation,[11],-0.23%
same,activation,[12],1.31%
COc1ccccc1OCc1nc2ccccc2s1,activation,[11],1.64%
same,activation,[12],17.7% (active)
NNC(=O)C1CCCn2c1nc1sc3c(c1c2=O)CCCC3 (stereo unspecified),activation,[11],-0.2%
same,activation,[12],4.24%
Cc1ccccc1C(=O)N[C@H](C(=O)N1CCC[C@H]1C(=O)NCc1ccccc1)C(C)C,activation,[11],-0.15%
same,activation,[12],0.18%
Cc1cccc(-c2nc3ccccc3c(=O)n2NC(=O)Cc2ccc(Cl)cc2)c1,activation,[11],-0.04%
same,activation,[12],0.97%
COc1ccccc1-c1nnc(NC(=O)c2ccc3ncsc3c2)o1,activation,[11],0.28%
same,activation,[12],10.3% (active)
COc1ccc(C(=O)Nc2sc(C)c(C)c2CN2CCOCC2)cc1,activation,[11],0.23%
same,activation,[12],4.47%
CCc1cc2c(=O)c(-c3ccon3)c(N)oc2cc1OC,activation,[11],0.84%
same,activation,[12],6.18% (active)
CCS(=O)(=O)c1cc([N+](=O)[O-])c(Sc2ccccc2N)s1,activation,[11],0.38%
same,activation,[12],7.39% (active)
O=C(O)CN1c2cccc3cccc(c23)S1(=O)=O,activation,[11],-0.29%
same,activation,[12],1.3%
Cc1cc(O)c(C(=O)/C=C/c2c(F)c(F)c(F)c(F)c2F)c(=O)o1,activation,[11],-0.23%
same,activation,[12],-1.06%
C/C(=N/NC(=S)Nc1ccccc1)c1ccc2c(c1)OCO2,activation,[11],0.01%
same,activation,[12],0.89%
O=C(NC(Cc1c[nH]c2ccccc12)C(=O)O)/C(=C/c1ccco1)NC(=O)c1ccccc1 (stereo unspecified),activation,[11],0.05%
same,activation,[12],3.64%
O=C(NC1CCCCC1)C(c1cc2ccccc2o1)n1c(=O)c(-c2ccco2)nc2ccccc21 (stereo unspecified),activation,[11],0.03%
same,activation,[12],5.1%
Cc1nn(CCOc2ccccc2)c(=O)n1-c1ccccc1F,activation,[11],0.49%
same,activation,[12],5.42%
